# Screening data from PubChem.
# Pf Dd2 growth: blocks in vitro growth of P. falciparum Dd2. P. falciparum Dd2 growth, SYBR Green, 72 h. Potency, µM (series often up to 28.9 µM), without a hit: at the highest dose activity, negative = inhibition, actives largely listed as inhibitors. actives 4.3% (n = 120,000). AID 1347417; active = well fitted inhibition curve with a large enough effect;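 also: plate controls were DMSO vehicle for no effect and reference drug for full effect; nearly all actives have a fitted effect of over 65% in size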
#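 Infected erythrocytes (Dd2, 0.3% parasitemia, 2.5% hematocrit final) are added to compound in RPMI-1640/Albumax II medium, grown 72 h at 37C in low oxygen, then lysed with saponin/Triton-X containing SYBR Green and read by fluorescence.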
# Starred values were filed as active, the others as inactive; i = inactive; [ ] = dose if it differs, or a comment. Many of the other results were omitted from the sample, so hits are more common in it than they were. Potency is read from the fitted curve at half-maximal effect.
SMILES,Pf Dd2 growth
Cc1c(CC(=O)NC2CCOCC2)c2c(n1CCc1ccccc1)CCCC2=O,10µM*
Cc1ncncc1C(=O)N1CCCC(c2nnc(Cn3cccn3)n2C)C1 (centres undefined),6.0%
COc1ccccc1N1CCN(C(=O)C[C@@H]2CCNC[C@@H]2Cc2cc(-c3ccc(F)cc3)on2)CC1,11.2µM*
O=S(=O)(c1ccc2c(c1)CCCC2)N1CCCC(Cn2cnc3cccnc32)C1 (centres undefined),-7.2%
CN1c2cc(C(=O)NCc3ccc(Cl)cc3)ccc2C(=O)N2CCCCC21 (centres undefined),i
CN(C)CCNC(=O)c1ccc(-n2c(-c3ccccc3)cc3c2CCCCC3)cc1,0.355µM*
COc1cccc(C(=O)NCc2nnc3cc(-c4nc(C)no4)ccn23)c1,i
COCCNC(=O)c1ccc(OC2CCN(C(=O)[C@@H](C)N)CC2)c(Cl)c1,-12.8%
COc1ccc(C)cc1NC(=O)CSc1ccc(-c2ccccn2)nn1,8.91µM*
Cc1noc([C@@H]2CN(C(=O)CN3CCCCCC3)C[C@H]2CO)n1,3.5%
COc1cccc(CN2CCCC(C(=O)NCc3ccccc3)CCNC(=O)CC2)c1 (centres undefined),6.31µM*
CCN1c2cc(C(=O)N3CCC(C(N)=O)CC3)ccc2C(=O)N2CCCCCC21 (centres undefined),26.9%
CS(=O)(=O)N1CCCCCNC(=O)CC1c1ccccc1 (centres undefined),0.0%
COc1ccc(C(=O)c2cnc3ccc(C)cc3c2S(=O)(=O)c2ccccc2)cc1,11.2µM*
O=C([C@@H]1C[C@H](F)CN1S(=O)(=O)c1ccc(Br)cc1)N1CCCCC1,-12.8%
O=C(N[C@H]1[C@H]2CCO[C@H]2[C@@H]1N1CCCCC1)c1ccccc1-c1nn[nH]n1,-6.5%
COc1ccccc1-c1nc(C(=O)N2CCCC2)n2ccncc12,10µM*
O=C(NCC(F)(F)F)c1cc(Br)cn2ccnc12,22.9%[44.1 µM]
COc1cccc(C2C(C(=O)Nc3ccccc3)=C(C)Nc3nc(-c4ccccc4)nn32)c1OC (centres undefined),i
O=C(Nc1ccc(OC(F)(F)F)cc1)C1CCCN(S(=O)(=O)c2cccc3nonc23)C1 (centres undefined),50.3%
Oc1ccccc1CN1CCNc2cc(Nc3ccccc3)ncc2C1,5.01µM*
COc1cc(C(=O)NC2CCCN(c3ncccn3)C2)cc(OC)c1OC (centres undefined),-10.6%
COc1ccc(OC)c(C2CC(=O)c3c([nH]c(C(=O)OC4CCC(C)CC4)c3C)C2)c1 (centres undefined),10µM*
O=C1CC(c2ccccc2)N(C(=O)CNC(=O)NC2CCCCC2)CCCCCCN1 (centres undefined),i
c1cc(-c2cc(-c3ccc4cn[nH]c4c3)cn3cncc23)ccn1,-1.5%[44.1 µM]
SMILES,Pf Dd2 growth
COCCNC(=O)c1ccc(Cn2c(SCC(N)=O)nc3ccccc3c2=O)cc1,-26.8%
Oc1cccc(Nc2nc(-c3ccccc3)nc3ccccc23)c1,-0.5%
CSc1ccc(NC(=O)c2cc3c(s2)CN(C2CC2)C3)cc1,10µM*
Cc1cc(F)ccc1OC1CN(CC2CC2)C1,-20.1%[44.1 µM]
Cc1noc2c(NC(C)C)cc(-c3cccc(C(F)(F)F)c3)nc12,-4.4%[44.1 µM]
Cc1ccccc1CSc1ncc(Cl)c(C(=O)NCc2ccccc2)n1,4.9%
COc1ccc(-c2noc(-c3nc(-c4cccnc4)no3)n2)cc1OC,2.2%
Cc1noc(C)c1CC(=O)N1CCCn2ccnc2C1c1ccccc1 (centres undefined),-10.0%
NC(=O)N1CCCC(C(=O)N2CCN(c3nsc4ccccc34)CC2)C1 (centres undefined),7.0%
COc1ccccc1N1CCN(CC(O)COc2ccc(C)cc2C(C)(C)C)CC1 (centres undefined),8.91µM*
CC1=C[C@@H](CNC(=O)Cc2ccccc2)[C@H](C(C)C)C[C@H]1Cc1nc2ccncc2[nH]1,-9.7%[44.1 µM]
CC(C)CCN1C[C@@H]2C(=O)N(CCc3ccccc3)C(=O)[C@@H]2C1,8.91µM*
Oc1cccc(Nc2ncnc3sc4c(c23)CCCC4)c1,-27.8%
Cc1cccc2ncc(C(=O)NCc3cc4n(n3)CCCNC4)c(=O)n12,3.0%
CCc1ccc(NC(=O)C2CCCN(S(=O)(=O)c3ccc(F)cc3)C2)cc1 (centres undefined),3.6%
COc1ccc(-c2cc(N3CCCC(NC(=O)Cc4ccc(F)cc4)C3)n[nH]2)cc1 (centres undefined),-23.7%
COc1ccc2sc(N(Cc3cccnc3)C(=O)COc3ccccc3)nc2c1,i
CCc1ccccc1NC(=O)Cn1c(-c2ccc(F)cc2)nc(C)c(CCO)c1=O,-10.8%
CC(=O)N1CC2(CCN(Cc3nnc(-c4ccco4)o3)CC2)CC1C(=O)O (centres undefined),-7.4%
O=C(c1ccc2nc(-c3ccccc3)cn2c1)N1C[C@@H]2CCC[C@H]1C2,-12.5%
Cc1ccc2nc3n(c2c1)[C@@H](CNCc1ccccc1)COC3,i
CCN(CC)c1cc2c(cc1F)c(=O)c(S(=O)(=O)c1ccccc1)cn2C,-22.9%
CCN1C(=O)CCN(C(=O)NC2CCCCC2)CC12CCOCC2,2.3%
CC(C)NC(=O)C[C@@H]1C[C@H]2O[C@H](CNC(=O)Nc3ccc(F)cc3)[C@@H](O)[C@H]2O1,6.0%[44.1 µM]
CCCN(CCC)C(=O)C1CCN(c2ncnc3c2nc2n3CCCCC2)CC1,-20.1%
SMILES,Pf Dd2 growth
CCOc1ccccc1N(C)C(=O)C1CCCN(c2ncnc3c2nc2n3CCCCC2)C1 (centres undefined),-2.2%
N#Cc1ccc(CN2CCC3(CC(c4cccc(C(F)(F)F)c4)=NO3)C2)cc1 (centres undefined),-17.6%
O=C(c1cccc(=O)[nH]1)N1CCCC(c2n[nH]c(=O)n2-c2ccccc2)C1 (centres undefined),14.9%
COCCOC1CCN(C(=O)c2cc(C)n(CCOC)c2C)CC1,34.1%
CCN(CCO)C(=O)[C@H]1C[C@@](CC)(C(=O)O)N(C)[C@H]1c1ccc(OC)cc1,2.5%
COc1ccc(OCC(=O)N2CCC3(CC2)C(=O)NCCN3C)cc1,-5.5%
COCc1noc([C@@H]2CC(F)(F)CN2C(=O)Cc2ccccc2F)n1,7.1%
COCCN[C@H]1[C@@H]2OC[C@@H](O2)[C@@H](NCc2ccc(-c3ccccc3)cc2)[C@@H]1O,10µM*
CC(C)c1nc2c(NC(=O)Nc3cccc(Cl)c3)cccn2n1,-17.9%
Cc1ccccc1S(=O)(=O)N1CCn2c(n[nH]c2=O)C1,-9.7%
Cc1ccc(-c2cn3c(n2)CO[C@@H](CNC(C)C)C3)cc1,-1.8%[44.1 µM]
CCN(C(=O)Cn1c(=O)n(-c2ccccc2)c(=O)c2ccc(C(=O)NCc3ccc4c(c3)OCO4)cc21)c1cccc(C)c1,7.08µM*
CN1CCC(C(=O)N2CCC3(CC2)OC(=O)N(Cc2ccccc2F)C3(C)c2ccccc2)CC1 (centres undefined),5.62µM*
COCC1CCN(C(=O)c2ccc(C)cc2F)C1 (centres undefined),-4.3%
COc1ccccc1-c1cc(-c2cccs2)nc2c(C)noc12,i
N#Cc1ccc(C(=O)N2CCN3C(=O)N(Cc4ccccc4)C(=O)[C@H]3C2)cc1,-13.3%[44.1 µM]
CC(C)NC(=O)N1CC2ON=C(C(=O)N3CCOCC3)C2C1 (centres undefined),18.5%
O=C(CCc1ccccc1)N1CCC(c2n[nH]c(=O)n2Cc2ccc(F)cc2)CC1,-8.0%
Cc1cccc(C)c1Nc1c(-c2ccc(N3CCOCC3)cc2)nc2ncccn12,-5.9%
CCc1cc(=O)n(CC(=O)Nc2ccc(N(C)C)cc2)c(-c2cccc(F)c2)n1,i
O=C(c1cccnc1)N1CC(COc2ccccc2)C2(C1)CN(c1ccccc1)C2 (centres undefined),-26.3%[44.1 µM]
